Most compounds without a hit are left out; they make up all but 4.7% or so of the library.
TRHR ag: qHTS for Small Molecule Agonists and Allosteric Enhancers of Human TRH Receptor: Primary Screen for Agonists | TRHR cells, calcium flux fluo-8, FDSS agonist mode | Thyrotropin-releasing hormone receptor (Homo sapiens), P34981 | activation, % at 2 µM | 0.18% of 360,000 active; further: 0% is about no effect
Target sequence (P34981 whole entry, looked up): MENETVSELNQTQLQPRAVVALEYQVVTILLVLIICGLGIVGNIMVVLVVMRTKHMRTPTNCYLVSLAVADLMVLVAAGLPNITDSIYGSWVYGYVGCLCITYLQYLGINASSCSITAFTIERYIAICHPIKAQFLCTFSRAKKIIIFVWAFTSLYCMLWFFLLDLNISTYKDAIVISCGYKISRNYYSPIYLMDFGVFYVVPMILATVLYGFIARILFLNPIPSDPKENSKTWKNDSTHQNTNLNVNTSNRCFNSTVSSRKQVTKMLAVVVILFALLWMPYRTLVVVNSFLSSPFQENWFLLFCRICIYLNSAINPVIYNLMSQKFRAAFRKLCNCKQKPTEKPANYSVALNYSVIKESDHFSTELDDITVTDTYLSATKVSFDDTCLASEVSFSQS
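Read-out: compound-evoked intracellular calcium rise in TRHR cells, fluo-8 dye, kinetic FDSS fluorescence at 1 s/cycle following a 10-cycle baseline. Cells cultured overnight before dye loading (30 min–1.5 h, RT).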
D1 ag: Allosteric Agonists of the Human D1 Dopamine Receptor: qHTS; D(1A) dopamine receptor (Homo sapiens), P21728; HEK293 T-REx D1 cells, calcium flux, agonist mode; activation, % at 2 µM; 1% of 360,000 active; AID 504660, 2011; further: 0% is about no effect
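Tetracycline-induced HEK293 TREx D1 cells, force-coupled to calcium signalling, were dye-loaded with a no-wash calcium kit. Compound was pin-added after a 10 s baseline. Fluorescence was read kinetically at 1 cycle/s for 180 s, with calcium rises flagged as agonism.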
TRHR PAM: qHTS for Small Molecule Agonists and Allosteric Enhancers of Human TRH Receptor: Primary Screen for Enhancers. TRHR cells, fluo-8 calcium fluorescence, EC20 TRH enhancement. enhancement, % at 2 µM. 0.66% of 360,000 active. AID 493056, 2011; in the data active means enhancement above about 30%; further: 0% is about no effect
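Enhancer read-out: after compound pinning and an initial kinetic agonist-mode read, an EC20 of TRH (10 nM final) was injected and fluo-8 calcium signal (Ex 480/Em 530) followed at 1 s/cycle for 100 cycles in TRHR-expressing cells.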
D1 antagonist: Antagonist of Human D 1 Dopamine Receptor: qHTS. D(1A) dopamine receptor (Homo sapiens), P21728. HEK293 TREx D1 cells, calcium flux, dopamine EC80; stronger effect = lower value. activity change, negative = inhibition, % at 10 µM. 3.2% of 360,000 active; in the data active means activity change below about -30%; further: on the % scale 0 is the no-effect control and ±100 the full control effect
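Cells carrying a force-coupled, tetracycline-inducible human D1 receptor report calcium flux. Each well gets a 10 s baseline, compound with 180 s monitoring, then an EC80 dopamine stimulus with a second 180 s kinetic read.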
D1 potentiator: Potentiators of Human D1 Dopamine Receptor: qHTS | HEK293 TREx D1 cells, calcium flux, dopamine EC20 potentiation | AID 504651, 2011 | potentiation, % at 10 µM | D(1A) dopamine receptor (Homo sapiens), P21728 | 0.036% of 360,000 active; in the data active means potentiation above about 30%; further: 0% is about no effect
* = called active by the depositor; ! = a repeat was not active. Unless noted, no stated cut-off is given here; in the data, active means activation above about 30%; inactive means the rest.

What do the screens show for `CCC(=O)N1CCc2cc(S(=O)(=O)NCCC(=O)NCc3ccc(F)cc3)ccc21`?
TRHR ag: 0; D1 ag: 0; TRHR PAM: -6; D1 antagonist: -20; D1 potentiator: -2

How did CCc1ccc(-c2nc(CN3CCC(C(=O)NCCc4ccc(Cl)cc4)CC3)c(C)o2)cc1 do in these assays?
TRHR ag: 0; D1 ag: 1; TRHR PAM: 8; D1 antagonist: 2; D1 potentiator: 6

Results for CCOc1ccc(OCCC(=O)OCC(=O)Nc2ccc3c(c2)OCO3)cc1 ?
TRHR ag: 0; D1 ag: 7; TRHR PAM: -7; D1 antagonist: -53*; D1 potentiator: -6

What do the screens show for `O=C(NC1CCN(S(=O)(=O)c2ccccc2)CC1)c1ccccc1`?
TRHR ag: 0; D1 ag: 0; TRHR PAM: 3; D1 antagonist: -7; D1 potentiator: -6

What do the screens show for `Cc1nn(C2CCS(=O)(=O)C2)c(C)c1CN(C)C(=O)c1ccccc1` (configuration not stated)?
TRHR ag: 1; D1 ag: 1; TRHR PAM: -8; D1 antagonist: -3; D1 potentiator: -10

What do the screens show for `Cc1ccc2c(=O)cc(C(=O)N(Cc3ccc(C(C)(C)C)cc3)C3CCS(=O)(=O)C3)oc2c1` (configuration not stated)?
TRHR ag: 0; D1 ag: 0; TRHR PAM: -3; D1 antagonist: -75*; D1 potentiator: -3

How did Cc1ccc(O)c(NC(=O)c2cc(-c3ccccc3Cl)on2)c1 do in these assays?
TRHR ag: 1; D1 ag: 6; TRHR PAM: -14; D1 antagonist: -33*; D1 potentiator: 4

Results for CC1N(C(=O)N(C)C)CCN1S(=O)(=O)c1ccccc1 (configuration not stated) ?
TRHR ag: -1; D1 ag: 2; TRHR PAM: 36*; D1 antagonist: 4; D1 potentiator: -2

What do the screens show for `CCCC(=O)Nc1cc(C(=O)NCc2ccccc2)ccc1S(=O)(=O)c1ccc(Cl)cc1`?
TRHR ag: 0; D1 ag: 5; TRHR PAM: -4; D1 antagonist: -1; D1 potentiator: 6

What do the screens show for `CCCCOc1ccc(/C=C/C(=O)Nc2ccc([N+](=O)[O-])cc2C)cc1`?
TRHR ag: 4; D1 ag: 4; TRHR PAM: -2; D1 antagonist: -4; D1 potentiator: -2

Results for COc1cc(OC)c(OC)cc1CCC(C)NCCC(c1ccccc1)c1ccccc1 (configuration not stated) ?
TRHR ag: 7; D1 ag: 78*; TRHR PAM: -2; D1 antagonist: -15; D1 potentiator: -7

Results for O=S(=O)(Nc1cccc2ccccc12)c1cccc2ccccc12 ?
TRHR ag: 0; D1 ag: 3; TRHR PAM: -2; D1 antagonist: -43*; D1 potentiator: -6

How did CC(=O)NC12CC3CC(C1)CC(C(=O)Nc1c(C)n(C)n(-c4ccccc4)c1=O)(C3)C2 do in these assays?
TRHR ag: 0; D1 ag: 3; TRHR PAM: 15; D1 antagonist: -41*; D1 potentiator: 0

Results for Cc1ccc(C)c(NC(=O)Nc2cc3c(cc2N2CCCCC2)n(C)c(=O)n3C)c1 ?
TRHR ag: 1; D1 ag: 0; TRHR PAM: -9; D1 antagonist: 3; D1 potentiator: -5

How did Cc1cccc(CN(C(=S)Nc2c(C)cccc2C)c2cccnc2)c1 do in these assays?
TRHR ag: -1; D1 ag: 7; TRHR PAM: -5; D1 antagonist: -33*; D1 potentiator: -6

Results for CC(Oc1ccc(Br)cc1Cl)C(=O)Nc1ccncc1 (configuration not stated) ?
TRHR ag: 0; D1 ag: 15; TRHR PAM: -26; D1 antagonist: -35*; D1 potentiator: -6

What do the screens show for `O=C(C1CCCN(S(=O)(=O)c2cccc3cccnc23)C1)N1CCN(c2ccc(F)cc2)CC1` (configuration not stated)?
TRHR ag: -1; D1 ag: 1; TRHR PAM: -2; D1 antagonist: -36*; D1 potentiator: -3

How did COc1ccccc1C(CNC(=O)c1ccc(C)c(S(=O)(=O)N2CCCCC2)c1)N1CCCC1 (configuration not stated) do in these assays?
TRHR ag: 0; D1 ag: 2; TRHR PAM: 5; D1 antagonist: -45*; D1 potentiator: -10

What do the screens show for `Cc1ccc(SCc2cc(=O)[nH]c(SCC(=O)Nc3cc(Cl)ccc3Cl)n2)cc1`?
TRHR ag: 0; D1 ag: -3; TRHR PAM: 6; D1 antagonist: -34*; D1 potentiator: 7

What do the screens show for `O=C(CCc1nnc2ccc(NCc3ccccc3)nn12)NCC1CCN(C2CCCC2)C1` (configuration not stated)?
TRHR ag: 0; D1 ag: 0; TRHR PAM: -1; D1 antagonist: -84*; D1 potentiator: -6

Results for COc1ccc(-c2nc(NC(=O)CSCCO)sc2C)cc1 ?
TRHR ag: -3; D1 ag: 7; TRHR PAM: 1; D1 antagonist: -6; D1 potentiator: -10

What do the screens show for `CC(=O)c1cccc(NC(=O)Nc2ccccc2)c1`?
TRHR ag: 1; D1 ag: 10; TRHR PAM: -5; D1 antagonist: -1; D1 potentiator: -4

How did Cc1ccccc1-c1nc(CN2CCC(C(=O)NCCCN3CCCC(C)C3)CC2)c(C)o1 (configuration not stated) do in these assays?
TRHR ag: 0; D1 ag: 1; TRHR PAM: 0; D1 antagonist: -5; D1 potentiator: -8

Results for Cc1ccc(N2CC(NC(=O)c3cc4ccccc4o3)CC2=O)cc1 (configuration not stated) ?
TRHR ag: 0; D1 ag: -5; TRHR PAM: -2; D1 potentiator: -3

Results for CC(=O)C1=C(c2ccc(Cl)cc2)N(C(C)=O)n2c(nnc2C2CCCCC2)S1 ?
TRHR ag: 0; D1 ag: 1; TRHR PAM: 0; D1 potentiator: -2

How did COC(=O)CCCC(=O)N1CCCC(C(=O)c2ccc(-c3ccccc3)cc2)C1 (configuration not stated) do in these assays?
TRHR ag: -1; D1 ag: 4; TRHR PAM: 3; D1 antagonist: -30*; D1 potentiator: -9

Results for COc1ccc(NC(=O)CN2CCN(C(=O)c3ccco3)CC2)c(OC)c1 ?
TRHR ag: 0; D1 ag: 4; TRHR PAM: 9; D1 antagonist: 3; D1 potentiator: -3

Source: PubChem BioAssay
